# The entries come from a sample that favours hits as a whole.
# Tg IFNy HTS: blocks Toxoplasma gondii growth in the presence of IFN-gamma; Toxoplasma gondii growth in IFN-gamma-treated host cells; active compounds read low; activity change, negative = inhibition, % (no concentration beside the values); actives 3.8% (n = 69,000); AID 1259416; in the data active means activity change below about -70%, passing the limit was not always enough;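 further: host cells are HeLa cells infected with Toxoplasma gondii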
# Starred values were filed as active, the others as inactive; i = inactive.
SMILES,Tg IFNy HTS
Cn1cnc(S(=O)(=O)N2CCCC(N)CC2)c1 (stereo not drawn),-1
CCOC(=O)c1c(NC(=O)C2CC(=O)OC23CCCCC3)sc2c1CC(C)(C)OC2 (stereo not drawn),-96*
COc1ccc(S(=O)(=O)Nc2nnc(CC(C)C)s2)cc1,7
CCN1C[C@@H](COC)[C@]2(CCN(C(=O)COc3ccccc3)C2)C1,-2
C/C=C/c1ccc2c(c1)O[C@@H](CN(C)C(=O)Nc1ccc(OC)cc1)[C@@H](C)CN([C@@H](C)CO)S2(=O)=O,100
O=C(/C=C/c1ccccc1)/C=C/c1ccccc1,-98*
CN(C)C(=O)CN1CCN(Cc2cccc(C(=O)Nc3cnn(C)c3)c2)CC1,11
O=C(NC1CC1)c1cc(NCCOc2cccc3cccnc23)ccn1,9
O=C(c1nc(-c2ccc(Cl)cc2)n2c1CCCCC2)N1CCC2(CC1)OCCO2,118
Cc1cccc(CNc2nc(-c3nnc(-c4ccc(F)cc4)o3)nc3ccccc23)c1,-101*
CC1CCN(c2ncnc3c2cnn3CC(=O)NCc2ccc(Br)cc2)CC1,-94*
Cc1ccc(S(=O)(=O)Nc2cc(=O)[nH]c(SCc3ccccc3Cl)n2)cc1,-2
COc1ccc(CCNCC(=O)Nc2ccc(C(=O)N3CCCCC3)cc2)cc1,-64
COc1ccccc1-c1nc(Cn2c(=O)c3c(C)cc(C)nc3n(-c3ccccc3)c2=O)c(C)o1,3
Cc1oc(-c2ccc(NC(=O)c3ccc(C#N)cc3)cc2)nc1Cn1cccn1,-39
CCCc1cc(C(=O)Nc2cnn(Cc3ccc(F)cc3)c2)n[nH]1,-90*
COC(=O)c1c(NCCc2c[nH]c3ccccc23)c2ccccc2[nH]c1=O,-89*
COc1cccc(-c2ccc3c(c2)O[C@@H](CN(C)Cc2cccnc2)[C@@H](C)CN([C@H](C)CO)S3(=O)=O)c1,30
COc1ccc(OCc2nn3c(-c4cccs4)nnc3s2)cc1,-69
Cc1cccc(-c2nc(C)c(CCNS(=O)(=O)c3ccc(I)cc3)s2)c1,i
CC[N+](C)(C)Cc1ccccc1Br,21
N#C[C@H]1[C@H](c2ccc(-c3cccnc3)cc2)[C@H](CO)N1C(=O)Nc1ccc(F)cc1,17
O=C(O)c1ccc2nc(-c3ccccn3)[nH]c2c1,270
CCN1CCn2cc(C(=O)N3CCN(c4ccccn4)CC3)nc2C1,75
CC(=O)N1C[C@@H]2C(=O)N(C)C3(CCN(S(=O)(=O)c4ccc(Cl)cc4)CC3)[C@H]2C1,-3
SMILES,Tg IFNy HTS
Cn1c(-c2ccc(Cl)cc2)cs/c1=N\C(=S)NCCc1ccccc1,-57
Cc1cc(C)c(S(=O)(=O)N2CCC3(CC2)NCCN=C3NC2CCCC2)cc1C,10
CCc1ccc(S(=O)(=O)N2CCC3(CC2)c2cccn2-c2ccc(C)cc2N3CC)cc1,-65
Cc1cccc(CNc2nc(-c3nnc(-c4ccccc4)o3)nc3ccccc23)c1,-85*
Cc1cc(NC(=O)c2cc(Cl)sc2Cl)no1,-2
C[C@@H]1CN([C@@H](C)CO)C(=O)c2c(c3ccccc3n2C)-c2ccccc2CO[C@@H]1CN(C)S(=O)(=O)c1ccc([N+](=O)[O-])cc1,-50
CCn1nc(C)cc1C(=O)N1C[C@H](OC)[C@@H]2OCCC[C@@H]21,-3
O=c1ccc2cc3ccoc3cc2o1,8
CN1c2ccccc2C(=O)N2CCc3c([nH]c4ccccc34)C21 (stereo not drawn),-80*
C=CCn1c(=S)sc2c(C(C#N)C#N)ncnc21,-102*
O=C(NCCc1ccccn1)Nc1nnc(-c2ccc(F)cc2)s1,-5
OC1(C(F)(F)F)CC(c2nccs2)=NN1 (stereo not drawn),-13
Cc1ccc2nc(SCC(=O)Nc3ccc(F)cc3)c(C)cc2c1,-26
Cc1ccc(C2(O)CCN(c3ncnc4onc(C)c34)CC2)nc1,-49
Cc1cccnc1CC(C)Nc1cc(N2CCOCC2)nc(N)n1 (stereo not drawn),6
CNC(=O)C1CC2(CCN(Cc3cccc(C)n3)CC2)c2ccccc21 (stereo not drawn),83
CC(C)NC(=O)[C@@H]1C[C@H](N)CN1C(=O)CCn1cc(Cl)cn1,-2
Cc1sc(NC(=O)CSc2nc3cc4c(cc3cc2C#N)OCCO4)c(C#N)c1C,198
Cc1oc(C2CCN(C(=O)Nc3cccc(Cl)c3C)CC2)nc1C(=O)N(C)C,15
O=C(Cn1c(=O)cc(C(=O)N2CCCC2)c2ccccc21)Nc1ccc(F)cc1,8
Cc1nc(CC2CCCN(S(=O)(=O)c3cn(C)cn3)C2)cc(Nc2ncc(C)s2)n1 (stereo not drawn),-97*
O=C(C[C@@H]1CC[C@@H]2[C@H](COC[C@@H](O)CN2Cc2ccc3c(c2)OCO3)O1)N1CCCCC1,-19
COc1cc(C(=O)NCCc2sc(-c3ccc(F)cc3)nc2C)cc(OC)c1OC,-44
Nc1nc(SCC(=O)N2CCc3ccccc3C2)[nH]c(=O)c1-c1ccccc1,251
CN1CC2(CCCN(S(=O)(=O)c3cn(C)cn3)CC2)OC1=O (stereo not drawn),4
Cc1cccc(-c2nnc(-c3nc(NCc4ccco4)c4ccccc4n3)o2)c1,-24

# Screening data from PubChem BioAssay.
